Inconclusive results are not listed. Calls of active or inactive are those of the source. Unless noted, calls come from the whole dose curve; as a rule, active = well fitted curve in the direction sought with a large enough effect; inconclusive = small, poorly fitted or top-dose-only effect, or another doubt; inactive = no such curve, though single readings can be large; an effect the other way counts as inactive or inconclusive.
Experiments:
[1] = Cell Viability - BJ (AID 421; calls by dose curve;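 note: potency is the fitted concentration of half-maximal effect; cells exposed to compound for 40 hours at 37 °C before readout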); conditions: BJ fibroblast viability, qHTS
How it was run: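 Quantitative HTS: ATP depletion in BJ cells after 40 hr compound exposure in complete culture medium, detected with CellTiter-Glo; AC50 from standard Hill fits.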

[2] = Cell Viability - Jurkat (AID 426;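 active = dose-dependent loss of cell ATP signal giving a full or clear fitted curve, ranked by lower potency value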; note: potency is the fitted concentration of half-maximal effect); conditions: qHTS
How it was run: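 Jurkat (clone E6-1, human T-cell leukemia) cells, 5000/well in complete medium, were exposed to compound for 40 hr at 37 °C. Viability was read as intracellular ATP by CellTiter-Glo luminescence; AC50 came from Hill fits of concentration-response data.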

[3] = Cell Viability - HepG2 (AID 433; calls by dose curve;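 note: potency is the fitted concentration of half-maximal effect; potency for ATP loss meaning cytotoxicity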); conditions: qHTS
How it was run: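 Cytotoxicity is scored as loss of intracellular ATP in HepG2 cells exposed to compounds for 40 h. Concentration-response curves, normalized to DMSO and 100 uM tamoxifen, give AC50 values.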

[4] = Cell Viability - MRC5 (AID 434; calls by dose curve;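 note: potency is the fitted concentration of half-maximal effect; potency reflects cytotoxicity seen as loss of intracellular ATP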); conditions: MRC5 lung fibroblast viability, qHTS
How it was run: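 MRC5 normal human lung fibroblasts, 1500 cells/well, exposed to compound for 40 hr at 37 C. Cellular ATP was read by CellTiter-Glo luminescence; data normalized to DMSO and 100 uM tamoxifen, with AC50 from Hill fits.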

[5] = Cell Viability - SK-N-SH (AID 435; calls by dose curve;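 note: potency is the fitted concentration of half-maximal effect; compound exposure lasted 40 h at 37 °C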); conditions: SK-N-SH neuroblastoma cell viability qHTS
How it was run: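 Cells seeded at 1500 per well and incubated 5 hr at 37 °C. Compound added, then 40 hr at 37 °C. CellTiter-Glo added, 20 min at room temperature, luminescence read.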

[6] = Cell Viability - N2a (AID 540); conditions: N2a mouse neuroblastoma cell viability; at 92.2 µM (top of the series);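 note: plate controls were DMSO alone for no effect and tamoxifen control for full effect; nearly all actives have a fitted effect of over 45% in size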
How it was run: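 Mouse neuroblastoma N2a cells (1500/well) were preincubated 5 hr at 37 °C, then exposed to compounds for 40 hr at 37 °C in complete medium. Viability was read as intracellular ATP by CellTiter-Glo luminescence; AC50 from Hill fits.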

[7] = Cell Viability - SH-SY5Y (AID 544); conditions: SH-SY5Y neuroblastoma cell viability; viability change, negative = cytotoxic: at 92.2 µM (top of the series); note: nearly all actives have a fitted effect of over 55% in size
How it was run: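 Human neuroblastoma SH-SY5Y cells (1500/well) in complete medium were exposed to compounds for 40 hr at 37 °C; intracellular ATP was then quantified by CellTiter-Glo luminescence after 20 min at room temperature. AC50 came from Hill-equation concentration-response fits.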

[8] = Cell Viability - Renal Proximal Tubule (AID 545); conditions: renal proximal tubule cells viability; at 91.7 µM (top of the series), primary cells of rat origin unless noted; note: nearly all actives have a fitted effect of over 40% in size
How it was run: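 Cytotoxicity is scored as a concentration-dependent drop in cellular ATP in primary rat renal proximal tubule cells exposed for 40 hr. AC50 derives from Hill modelling.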

[9] = Cell Viability - Mesenchymal (AID 546); conditions: mesenchymal cells viability, qHTS; series mostly up to 91.7 µM;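 note: cells exposed to compound for 40 hours before reading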
How it was run: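 Human kidney mesenchymal cells from normal renal glomeruli, 1000 cells/well, rested 5 hr at 37 °C, then treated 40 hr at 37 °C in complete medium. Cellular ATP read by CellTiter-Glo luminescence; AC50 from Hill-equation fits.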

[10] = Cellular Toxicity (caspase-3) HepG2 (AID 654); conditions: HepG2 caspase-3 activation, luminescence, 0% = DMSO only, 100% = tamoxifen; series mostly up to 92.2 µM;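 note: cells exposed to compound for 16 hours before reading; 0% = DMSO alone and 100% = caspase signal from 100 µM tamoxifen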
How it was run: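 HepG2 cells (1500/well) in complete medium were treated with compounds for 16 hr at 37 °C. Caspase-3/7 activity was then read as luminescence from peptide-aminoluciferin cleavage. AC50 came from Hill fits, normalized to DMSO and 100 uM tamoxifen.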

[11] = Cellular Toxicity (caspase-3) Jurkat (AID 655); conditions: Jurkat caspase-3 activation, luminescence, DMSO = 0%, tamoxifen = 100%; at 92.2 µM (top of the series);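 note: cells exposed to compound for 16 h at 37 °C before reading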
How it was run: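 Caspase 3/7 activation is scored as increased luminescence in Jurkat cells cultured with compound for 16 hours in complete medium. AC50 values come from Hill fits of qHTS concentration-response data normalized to DMSO and 100 uM tamoxifen controls.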

[12] = Cellular Toxicity (caspase-3) HUV-EC-C (AID 656); conditions: HUV-EC-C cells, caspase-3 activation (apoptosis), vehicle = 0, 100 µM tamoxifen = 100%; series mostly up to 92.2 µM
How it was run: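 Read-out: luminescence proportional to caspase 3/7 activity, measured 20 min after adding Caspase-Glo 3/7 reagent. Cells (HUV-EC-C) had received compound for 16 hr at 37°C. Increases relative to DMSO and 100 uM tamoxifen gave concentration-response AC50 values.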

[13] = Cellular Toxicity (caspase-3) SHSY5Y (AID 657); conditions: SH-SY5Y caspase-3 activation, DMSO zero, 10 µM staurosporine = 100%; series mostly up to 91.7 µM
How it was run: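 Cells plated and incubated 5 h at 37 °C, dosed over a concentration range, incubated 16 h, then given Caspase-Glo 3/7 reagent for 1 h at room temperature before luminescence reading. Staurosporine (10 uM) defined full stimulation.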

[14] = Cellular Toxicity (caspase-3) BJ (AID 658); conditions: BJ fibroblasts, luminescence, normalized: DMSO 0%, staurosporine 100%; series mostly up to 91.7 µM
How it was run: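 BJ human foreskin fibroblasts, 1000 cells/well, treated 16 hours at 37 °C in complete medium; caspase 3/7 activity by Caspase-Glo luminescence after 1 hr at room temperature. Normalized to DMSO and 10 uM staurosporine; AC50 from Hill fits.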

[15] = Cellular Toxicity (caspase-3) MRC-5 (AID 659); conditions: MRC-5 cells, luminescence, normalized: DMSO 0%, 10 µM staurosporine 100%; series mostly up to 91.7 µM
How it was run: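 MRC-5 human normal lung fibroblasts, 1500 cells/well, treated 16 h at 37 °C in complete medium. Caspase 3/7 measured by Caspase-Glo luminescence after 1 h at room temperature. Normalized to DMSO and 10 uM staurosporine; AC50 from Hill fit.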

[16] = Cellular Toxicity (caspase-3) Mesangial (AID 660); conditions: mesangial cells, normalized: DMSO 0%, 100 µM tamoxifen 100%; series mostly up to 91.7 µM
How it was run: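 Human renal glomerular mesangial cells (1000/well) were treated with compounds for 16 h at 37 °C in complete medium, then caspase 3/7 activity was read by Caspase-Glo luminescence. Data were normalized to DMSO and 100 uM tamoxifen; AC50 from Hill fits.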

[17] = Cellular Toxicity (caspase-3) SK-N-SH (AID 661); conditions: SK-N-SH caspase-3 activation, qHTS, DMSO as zero, staurosporine as full; series mostly up to 91.7 µM
How it was run: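 SK-N-SH human neuroblastoma cells (1500/well) were treated with compounds for 16 hr at 37 °C in complete medium; caspase 3/7 activity was read by Caspase-Glo luminescence. AC50 came from Hill fits of data normalized to DMSO and 10 uM staurosporine.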

[18] = Cellular Toxicity (caspase-3) H-4-II-E (AID 663); conditions: H-4-II-E rat hepatoma, scaled: DMSO 0%, 100 µM tamoxifen 100%; series mostly up to 92.2 µM;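 note: cells exposed to compound for 16 hr before readout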
How it was run: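 Rat hepatoma H-4-II-E cells (1500/well) plated 5 hr, then exposed to compound titrations for 16 hr at 37 °C. Caspase-Glo 3/7 luminescence read after 20 min at RT; data normalized to DMSO and 100 uM tamoxifen, AC50 from Hill fits.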

[19] = Cellular Toxicity (caspase-3) Hek293 (AID 664); conditions: HEK293 caspase-3 activation, DMSO = 0%, 100 µM tamoxifen = 100%; series mostly up to 92.2 µM;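 note: cells exposed to compound for 16 h at 37 °C before readout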
How it was run: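 HEK293 cells were exposed to compounds in complete medium for 16 hr at 37 °C, then caspase-3/7 activity was read by Caspase-Glo 3/7 luminescence after 20 min at room temperature. Data normalized to DMSO and 100 uM tamoxifen; AC50 from Hill fits.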

[20] = Cellular Toxicity (caspase-3) NIH 3T3 (AID 666); conditions: NIH 3T3 caspase-3 activation, apoptosis/toxicity, 0% DMSO, 100% is 100 µM tamoxifen; series mostly up to 92.2 µM;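 note: caspase signal read after 16 h compound exposure; 0% = DMSO basal and 100% = 100 µM tamoxifen stimulation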
How it was run: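 Mouse NIH 3T3 fibroblasts (1000 cells/well) were treated with compound for 16 hr at 37°C in complete medium; caspase-3/7 activity was read by Caspase-Glo luminescence. Normalized to DMSO and 100 uM tamoxifen; AC50 from Hill fits.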

[21] = Cellular Toxicity (caspase-3) Renal Proximal Tubule (AID 667); conditions: renal proximal tubule cells; at 91.7 µM (top of the series), primary cells freshly taken from rat, solvent-only wells 0%, staurosporine 100% unless noted;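 note: cells exposed to compound for 16 hours at 37 °C before detection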
How it was run: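 In qHTS format, rat primary proximal tubule cells seeded at 1000 per well are exposed to compounds for 16 hours at 37 °C. An increase in Caspase-Glo 3/7 luminescence indicates caspase activation.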

[22] = biological target: Cytochrome P450 3A4 (Homo sapiens) (UniProt P08684); experiment: qHTS Assay for Inhibitors and Substrates of Cytochrome P450 3A4 (AID 884); conditions: recombinant CYP3A4, Luciferin-PPXE luminescence; series mostly up to 57.1 µM; note: % is set by controls: 0 for no effect and ±100 for the full control effect; nearly all actives have a fitted effect of over 50% in size
Sequence of Cytochrome P450 3A4 (Homo sapiens) (P08684 whole entry, looked up): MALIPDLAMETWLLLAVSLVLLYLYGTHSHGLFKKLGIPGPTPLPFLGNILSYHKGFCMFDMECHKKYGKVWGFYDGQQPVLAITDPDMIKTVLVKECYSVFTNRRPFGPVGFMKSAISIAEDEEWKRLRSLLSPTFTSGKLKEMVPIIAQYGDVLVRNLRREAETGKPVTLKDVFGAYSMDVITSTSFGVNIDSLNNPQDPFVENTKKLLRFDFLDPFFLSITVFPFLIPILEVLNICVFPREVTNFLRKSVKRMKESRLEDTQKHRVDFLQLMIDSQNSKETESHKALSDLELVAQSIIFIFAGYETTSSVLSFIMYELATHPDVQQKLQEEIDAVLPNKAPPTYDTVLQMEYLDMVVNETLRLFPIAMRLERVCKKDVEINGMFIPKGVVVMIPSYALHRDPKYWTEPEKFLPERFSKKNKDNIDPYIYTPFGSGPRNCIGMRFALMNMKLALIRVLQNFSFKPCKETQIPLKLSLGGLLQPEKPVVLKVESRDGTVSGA
How it was run: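 20 nM human CYP3A4 with 25 uM Luciferin-PPXE (at KM) in 200 mM KPO4, preincubated 10 min with compound; NADPH regeneration started a 60 min RT reaction. Luciferin detected by luminescence, normalized to 57 uM ketoconazole as full inhibition.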

CCCOC(=O)c1ccccc1C(=O)OCCC
inactive: Potency [1] > 92 µM | Potency [2] > 92 µM | Potency [3] > 92 µM | Potency [4] > 92 µM | Potency [5] > 92 µM | activity change, negative = cytotoxicity [6] -15% | Potency [7] | activity change, negative = cytotoxicity [8] -1.75% | outcome [9] | outcome [10] | caspase-3 activation [11] -1.2% | outcome [12] | outcome [13] | outcome [14] | outcome [15] | outcome [16] | outcome [17] | outcome [18] | outcome [19] | outcome [20] | caspase-3 activation [21] 0.709% | Potency [22]

From PubChem BioAssay (NCATS)
